Reference: PubChem BioAssay (NCATS)
Records with an inconclusive call do not appear. Calls of active or inactive are those of the source. The call rests on the fitted dose curve; in most records, active means well fitted cell-killing curve with a large enough effect; inconclusive means small, poorly fitted or top-dose-only effect, or effect the other way; inactive means flat fitted curve, though single readings scatter.

What was measured:
Assay in all cases: Primary qHTS to identify gynecologic anti-cancer compounds using libraries of approved drugs and bioactive compounds (AID 1345084); further: nearly all actives have a fitted effect of over 55% in size
C33A = conditions: Gynecologic cancer cell panel viability, ATPlite luminescence, 48 h; series mostly up to 57.5 µM
Summary of the method: (§1)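 ATP-based viability (ATPlite), 1,000 cells/well, 16 h pre-incubation, 48 h compound at 37 C, 5% CO2, 15 min RT before read.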

CAOV3 = conditions: Gynecologic cancer cell panel viability, ATPlite luminescence, 48 h; series mostly up to 57.5 µM
Summary of the method: as §1

CASKI = conditions: Gynecologic cancer cell panel viability, ATPlite luminescence, 48 h; series mostly up to 57.5 µM
Summary of the method: as §1

Es-2 = conditions: Gynecologic cancer cell panel viability, ATPlite luminescence, 48 h; series mostly up to 57.5 µM
Summary of the method: as §1

HeLa = conditions: Gynecologic cancer cell panel viability, ATPlite luminescence, 48 h; series mostly up to 57.5 µM
Summary of the method: as §1

Hek293T = conditions: Gynecologic cancer cell panel viability, ATPlite luminescence, 48 h, control line for the selectivity index; series mostly up to 57.5 µM
Summary of the method: as §1

JEG-3 = conditions: Gynecologic cancer cell panel viability, ATPlite luminescence, 48 h; series mostly up to 57.5 µM
Summary of the method: as §1

OV90 = conditions: Gynecologic cancer cell panel viability, ATPlite luminescence, 48 h; series mostly up to 57.5 µM
Summary of the method: as §1

PA-1 = conditions: Gynecologic cancer cell panel viability, ATPlite luminescence, 48 h; series mostly up to 57.5 µM
Summary of the method: as §1

SKOV3 = conditions: Gynecologic cancer cell panel viability, ATPlite luminescence, 48 h; series mostly up to 57.5 µM
Summary of the method: as §1

Tov-21-G = conditions: Gynecologic cancer cell panel viability, ATPlite luminescence, 48 h; series mostly up to 57.5 µM
Summary of the method: as §1

Tov112D = conditions: Gynecologic cancer cell panel viability, ATPlite luminescence, 48 h; series mostly up to 57.5 µM
Summary of the method: as §1
On the % scale 0 is the no-effect control and ±100 the full control effect.

COC(=O)C[C@@H]1C(C(=O)O)=CO[C@@H](O[C@@H]2O[C@H](CO)[C@@H](O)[C@H](O)[C@H]2O)/C1=C\COC(=O)/C=C\c1ccccc1
inactive: Potency (C33A) | Potency (CAOV3) | Potency (CASKI) | Potency (Es-2) | Potency (HeLa) | Potency (Hek293T) | Potency (JEG-3) | Potency (OV90) | Potency (PA-1) | Potency (SKOV3) | Potency (Tov-21-G) | Potency (Tov112D)

C/C=C/C=C/C=C/C(=O)O[C@@H]1[C@@H](OC)C2=C(C(=O)N(C(C)C(=O)O)C2)[C@@]2(C)CCCC(C)(C)[C@H]12 (some centres undefined)
inactive: Potency (C33A) | Potency (CAOV3) | Potency (CASKI) | Potency (Es-2) | Potency (HeLa) | Potency (Hek293T) | Potency (JEG-3) | Potency (OV90) | Potency (PA-1) | Potency (SKOV3) | Potency (Tov-21-G) | Potency (Tov112D)

COC(=O)[C@H](CC1C=NC=N1)NCC12CC3CC(CC(C3)C1)C2 (some centres undefined)
inactive: Potency (C33A) | Potency (CAOV3) | Potency (CASKI) | Potency (Es-2) | Potency (HeLa) | Potency (Hek293T) | Potency (JEG-3) | Potency (OV90) | Potency (PA-1) | Potency (SKOV3) | Potency (Tov-21-G) | Potency (Tov112D)

CC1CCC2C(C(=O)O)=CC3C(O)C(C)(C)CC123 (centres undefined)
inactive: Potency (C33A) | Potency (CAOV3) | Potency (CASKI) | Potency (Es-2) | Potency (HeLa) | Potency (Hek293T) | Potency (JEG-3) | Potency (OV90) | Potency (PA-1) | Potency (SKOV3) | Potency (Tov-21-G) | Potency (Tov112D)

CC1=C(C)C(=O)OC(C(C)C2C(O)CC3C4C5OC5C5(O)CC(OC6OC(CO)C(O)C(O)C6O)CC(O)C5(C)C4CCC32C)C1 (centres undefined)
inactive: Potency (C33A) | Potency (CAOV3) | Potency (CASKI) | Potency (Es-2) | Potency (HeLa) | Potency (Hek293T) | Potency (JEG-3) | Potency (OV90) | Potency (PA-1) | Potency (SKOV3) | Potency (Tov-21-G) | Potency (Tov112D)

CCOc1nc2cccc(C(=O)O)c2n1Cc1ccc(-c2ccccc2-c2noc(=O)[nH]2)cc1
inactive: Potency (C33A) | Potency (CAOV3) | Potency (CASKI) | Potency (Es-2) | Potency (HeLa) | Potency (Hek293T) | Potency (JEG-3) | Potency (OV90) | Potency (PA-1) | Potency (SKOV3) | Potency (Tov-21-G) | Potency (Tov112D)

COc1ccc(/C=C/C(=O)O[C@H]2[C@@H]3C=CO[C@@H](O[C@@H]4O[C@H](CO)[C@@H](O)[C@H](O)[C@H]4O)[C@@H]3[C@@]3(CO)O[C@@H]23)cc1O
inactive: Potency (C33A) | Potency (CAOV3) | Potency (CASKI) | Potency (Es-2) | Potency (HeLa) | Potency (Hek293T) | Potency (JEG-3) | Potency (OV90) | Potency (PA-1) | Potency (SKOV3) | Potency (Tov-21-G) | Potency (Tov112D)

CC1(C)CC2C3=CCC4C5(C)CCC(OC6OC(CO)C(O)C(OC7OC(CO)C(O)C(OC8OC(CO)C(O)C(OC9OC(COC%10OC(CO)C(O)C(O)C%10O)C(O)C(O)C9O)C8O)C7O)C6O)C(C)(C)C5CCC4(C)C3(C)CCC2(C(=O)O)CC1O (centres undefined)
inactive: activity change, negative = cytotoxicity (C33A) 6.53% [at 6.55 µM] | activity change, negative = cytotoxicity (CAOV3) 3.47% [at 6.55 µM] | activity change, negative = cytotoxicity (CASKI) -0.0614% [at 6.55 µM] | activity change, negative = cytotoxicity (Es-2) 1.92% [at 6.55 µM] | activity change, negative = cytotoxicity (HeLa) -11.1% [at 6.55 µM] | activity change, negative = cytotoxicity (Hek293T) -9.53% [at 6.55 µM] | activity change, negative = cytotoxicity (JEG-3) 6.92% [at 6.55 µM] | activity change, negative = cytotoxicity (OV90) 0.668% [at 6.55 µM] | activity change, negative = cytotoxicity (PA-1) 1.44% [at 6.55 µM] | activity change, negative = cytotoxicity (SKOV3) 0% [at 6.55 µM] | activity change, negative = cytotoxicity (Tov-21-G) -2.7% [at 6.55 µM] | activity change, negative = cytotoxicity (Tov112D) 1.66% [at 6.55 µM]

CC(=O)OCCC(C)CCC1C(C)(O)CCC2C(C)(C)CCCC21C (centres undefined)
inactive: Potency (C33A) | Potency (CAOV3) | Potency (CASKI) | Potency (Es-2) | Potency (HeLa) | Potency (Hek293T) | Potency (JEG-3) | Potency (OV90) | Potency (PA-1) | Potency (SKOV3) | Potency (Tov-21-G) | Potency (Tov112D)

COC(=O)[C@@]1(C)CC[C@]2(C(=O)O[C@@H]3O[C@H](CO)[C@@H](O)[C@H](O)[C@H]3O)CC[C@]3(C)C(=CCC4[C@@]5(C)CC[C@H](O[C@@H]6O[C@H](C(=O)O)[C@@H](O)[C@H](O)[C@H]6O)C(C)(C)C5CC[C@]43C)[C@@H]2C1 (some centres undefined)
inactive: activity change, negative = cytotoxicity (C33A) -14.8% [at 11.6 µM] | activity change, negative = cytotoxicity (CAOV3) -1.21% [at 11.6 µM] | activity change, negative = cytotoxicity (CASKI) -4.58% [at 11.6 µM] | activity change, negative = cytotoxicity (Es-2) -0.312% [at 11.6 µM] | activity change, negative = cytotoxicity (HeLa) -10.5% [at 11.6 µM] | activity change, negative = cytotoxicity (Hek293T) -3.38% [at 11.6 µM] | activity change, negative = cytotoxicity (JEG-3) -1.5% [at 11.6 µM] | activity change, negative = cytotoxicity (OV90) -2.61% [at 11.6 µM] | activity change, negative = cytotoxicity (PA-1) -17.6% [at 11.6 µM] | activity change, negative = cytotoxicity (SKOV3) -12.6% [at 11.6 µM] | activity change, negative = cytotoxicity (Tov-21-G) 1.4% [at 11.6 µM] | activity change, negative = cytotoxicity (Tov112D) -8.48% [at 11.6 µM]

C=C(C)[C@@H]1CC[C@](C)(O)[C@@H](OC(=O)c2ccccc2)C1
inactive: Potency (C33A) | Potency (CAOV3) | Potency (CASKI) | Potency (Es-2) | Potency (HeLa) | Potency (Hek293T) | Potency (JEG-3) | Potency (OV90) | Potency (PA-1) | Potency (SKOV3) | Potency (Tov-21-G) | Potency (Tov112D)

CC1(C)CC2C(C1)C1(C)CCC13OC3(CO)C2O (centres undefined)
inactive: Potency (C33A) | Potency (CAOV3) | Potency (CASKI) | Potency (Es-2) | Potency (HeLa) | Potency (Hek293T) | Potency (JEG-3) | Potency (OV90) | Potency (PA-1) | Potency (SKOV3) | Potency (Tov-21-G) | Potency (Tov112D)
